Measured values: article PMC5540273 (PLoS ONE, 2017)

Test system: T1, RSK1(Kin.Dom.1-N-terminal)
T1 construct: gene RPS6KA1
Settings: concentration: 1 μM,replicates: in singlicate; n = 1
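Also: KINOMEscan kinase panel screen.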

| Compound | %Inh [%] |
| --- | --- |
| Cc1ccn2nc(-c3ccc(F)cc3)c(-c3ccncc3)c2c1.Cl [GW457859] | 0 |
| CS(=O)c1ccc(-c2coc3ccc(-c4n[nH]c(=O)o4)cc23)cc1 (stereo not drawn) | 0 |
| C[C@@H](Oc1cc(-n2cnc3cc(-c4cnn(C)c4)ccc32)sc1C(N)=O)c1ccccc1Cl [GSK580432] | 45 |
| CN1CCN(CCCNc2nccc(-c3c(-c4ccc(F)cc4)nn4cc(C(N)=O)ccc34)n2)CC1 [GW622475] | 28 |
| C[C@@H](Oc1cc(-n2cnc3ccc(-c4ccncc4)cc32)sc1C(N)=O)c1ccccc1Cl [GSK483724] | 40 |
| CS(=O)(=O)c1cccc(CNc2nc(Nc3ccc4c(c3)[C@@H]3C[C@@H]4CNC3=O)ncc2C(F)(F)F)c1 | 66 |
| COc1cc(Nc2nccc(N3CCC(NC(=O)c4cccc(C#N)c4)C3)n2)cc(OC)c1OC (stereo not drawn) [GSK1379751] | 17 |
| COc1cccc(OC)c1C(=O)Nc1cccc(-c2nn3ccccc3c2-c2ccnc(Nc3cccc(F)c3)n2)c1 [GSK361065] | 36 |
| O=C(NOCC1CC1)c1cc(Br)c(F)c(F)c1Nc1ccc(I)cc1Cl | 0 |
| CNC(=O)c1ccccc1Nc1nc(Nc2cccc(CS(C)(=O)=O)c2)ncc1C.O=CO [GSK1520489] | 96.5 |
| C[C@@H]1CNc2c(sc3ccc4nc(-c5ccc(O)cc5)ccc4c23)C(=O)N1 | 6 |
| O=C(Nc1cccc(Oc2ccc3nccn3n2)c1)Nc1cccc(C(F)(F)F)c1 | 0 |
